# Data: PubChem BioAssay AID588850 (Sanford-Burnham Center for Chemical Genomics, 2011)
# Hit rate of the full screen: of about 360,000 compounds, about 3,100 (0.86%) were called active.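 The calls were made as follows: active = at least 50% inhibition at 5 µM, scaled per plate between neutral and stimulator controls; inactive = the rest.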 The full list was thinned out, with actives kept by preference.
# Assay: inhibitors of PAF-induced NF-kB signaling, primary screen, cell-based, GFP fluorescence, uHTS (AID 588850);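 also: PAF is a Pseudomonas aeruginosa culture filtrate used as stimulus; plate controls were PAF-stimulated DMSO wells for no effect and unstimulated DMSO wells for full effect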
# Conditions: KKLEB NF-kB-GFP reporter, GFP fluorescence overnight, at 5 µM, active compounds read high
row,Compound,inhibition
1,Cc1ccc(-c2nn(CCC#N)cc2C(=O)O)cc1C,13.3% (inactive)
2,O=C1NC(=O)N(CCc2ccc(F)cc2)C(=O)/C1=C/C=C/c1ccccc1,101% (active)
3,COc1c(O)ccc2c1-c1c3c(cc4c1C(C2)N(C)CC4)OCO3 (stereo not given),-18.7% (inactive)
4,CCCCCCCCCCCCn1ccc(=N)cc1,61.8% (active)
5,O=c1[nH]c2ccccc2n1C1CCN(C(c2ccccc2)c2nnnn2Cc2ccccc2)CC1 (stereo not given),85.1% (active)
6,CN(C)CCCN=Cc1c(O)n(Cc2ccco2)c(=O)[nH]c1=O,13.6% (inactive)
7,O=C(CCC(=O)N1C[C@H]2C[C@@H](C1)c1cccc(=O)n1C2)NCc1ccccc1C(F)(F)F,-6.7% (inactive)
8,Cc1nn(-c2ccccc2)c(C)c1NC(=O)COC(=O)Cc1ccccc1,5.1% (inactive)
9,CSCCC(c1nnnn1C(C)(C)C)N1CCC(n2c(=O)[nH]c3ccccc32)CC1 (stereo not given),-10.2% (inactive)
10,COC(=O)COc1cc(C)cc2oc(=O)c3c(c12)CCCC3,5.1% (inactive)
11,O=C(CCN1CCCCC1)NCC(=O)Nc1ccc(Br)cc1C(=O)c1ccccc1,-1.9% (inactive)
12,N=c1ccccn1Cc1ccccc1,14.3% (inactive)
13,Cc1cc(C)c2c(c1)NP(=S)(c1ccccc1)N2 (stereo not given),24.3% (inactive)
14,C=CCN1C(=O)C2(C(C(=O)OCC)=C(N)Oc3c2c(=O)oc2ccccc32)c2ccccc21 (stereo not given),-5.7% (inactive)
15,Cc1cccc(NC(=O)OC2CN3CCC2CC3)c1 (stereo not given),9% (inactive)
16,CC(CC(C#N)(c1ccccc1)c1ccccc1)N1CCCCC1 (stereo not given),7.8% (inactive)
17,c1cncc(CNC2=NCCC2)c1,13.7% (inactive)
18,CN(C)CC1CCCCC1=O (stereo not given),6% (inactive)
19,CC=C(C)C(=O)OC1CCN2CC=C(COC(=O)C(O)(C(C)OC)C(C)(C)O)C12 (stereo not given),1.6% (inactive)
20,COC(=O)C1=C(c2ccccc2OCc2ccccc2)C[C@@H]2CC[C@H]1N2C(=O)NCc1ccc(OC)cc1,-7.5% (inactive)
21,COC(=O)C1=C(c2cccc(OCc3ccccc3)c2)C[C@@H]2CC[C@H]1N2C(=O)NCc1ccc(Br)cc1,6.2% (inactive)
22,CC(C)Oc1cccc(C(=O)C2CCCN(C3CCOCC3)C2)c1 (stereo not given),-10.1% (inactive)
23,CCOC(=O)c1cccc(C2=C(CNC(=O)c3ccncc3)[C@H]3CC[C@@H](C2)N3Cc2ccccc2)c1,2.6% (inactive)
24,COC(=O)C1=C(c2ccccc2)C[C@@H]2CC[C@H]1N2C(=O)N1CCCCC1,-2.3% (inactive)
25,O=c1c2ccccc2[nH]c(=S)n1-c1cccc(Cl)c1,-27.2% (inactive)

row,Compound,inhibition
1,CC(=CCOc1ccc2ccc(=O)oc2c1)C1=CC(=O)C(C)(C)O1,75.5% (active)
2,COc1ccc(-n2nnnc2C(c2cccc3ccccc23)N2CCC(n3c(=O)[nH]c4ccccc43)CC2)cc1 (stereo not given),53.2% (active)
3,CC12CCC(O)CC1CCC1C2CCC2(C)C(C(=O)CC(O)C(F)(F)F)CCC12 (stereo not given),9.6% (inactive)
4,COC1C(O)C(C)OC(OC2CCC3(C=O)C(CCC4C3CCC3(C)C(C5=CC(=O)OC5)CCC43O)C2)C1O (stereo not given),91.1% (active)
5,O=c1[nH]c2ccccc2n1C1CCN(C(c2ccnc3ccccc23)c2nnnn2Cc2ccccc2)CC1 (stereo not given),39.9% (inactive)
6,CCOC(=O)C1(Cc2ccc(Cl)cc2)CCN(C(C)CCn2cccn2)CC1 (stereo not given),29.4% (inactive)
7,CN1CCc2cc3c(cc2[C@H]1[C@@H]1OC(=O)c2c1ccc1c2OCO1)OCO3,15.1% (inactive)
8,CC(=O)OC1C2(CC3N4C(=O)C5(CO)SSC4(CC31O)C(=O)N5C)OC(C)C(C)(C)C2=O (stereo not given),88.5% (active)
9,CC(C)(C)c1ccc(OC(=O)N2CCCCC2)cc1,16% (inactive)
10,O=C1NC(=O)C(Cc2ccccc2)C(=O)N1,-11% (inactive)
11,CCC(C)(O)C(=O)OC1C(=O)OC2CC3C(C)=CC(=O)C(O)C3(C)C3C4(O)OCC23C1C(C)C4O (stereo not given),91.3% (active)
12,CC1=C2C(=O)C3C(CC=C4CC(OC5OC(O)C(O)C(O)C5CO)CCC43C)C2CCC12OC1CC(C)CNC1C2C (stereo not given),7.6% (inactive)
13,COc1cccc(C(c2nnnn2-c2ccc3c(c2)OCCO3)N2CCC3(CC2)C(=O)NCN3c2ccccc2)c1OC (stereo not given),-0.8% (inactive)
14,CC1(C)C(c2ccccc2)=NC(c2cccnc2)=[N+]1[O-],7.5% (inactive)
15,CN(C)S(=O)(=O)c1cc(C(=O)N2CCC(C(=O)O)(c3ccccc3)CC2)ccc1Cl,7.2% (inactive)
16,CC[N+](CC)(CC)CCCCCCCCCC[N+](CC)(CC)CC,9.5% (inactive)
17,CC1=C(C(=O)Nc2ccccc2)SCCO1,-0.6% (inactive)
18,CN(C)C(=O)Oc1ccc(NC(=O)N2CCOCC2)cc1,-9.2% (inactive)
19,CCC1(C)CC(CCNCc2ccc(N(C)C)cc2)(c2ccc(F)cc2)CCO1 (stereo not given),22.8% (inactive)
20,C[C@]12CC[C@H](O)C[C@H]1CC[C@@H]1C2CC[C@]2(C)[C@@H](C3=CC(=O)OC3)[C@@H](O)C[C@]12O (stereo not given in full),53.2% (active)
21,CN(C)CC1Oc2ccccc2OC1(O)c1ccccc1 (stereo not given),75.7% (active)
22,CCOC(=O)CC1=C(C(=O)OCC)C2(C(=O)N1)C(C(=O)OC)=C(N)Oc1ccccc12 (stereo not given),-14% (inactive)
23,O=C1NCN(c2ccccc2)C12CCN(C(c1cccs1)c1nnnn1C1CCCCC1)CC2 (stereo not given),-6.5% (inactive)
24,CCOP(=O)(OCC)C(NC(=O)NC)C(N)=O (stereo not given),-12.3% (inactive)
25,CCOP(=S)(OCC)SCOC(=O)NCC(=O)OC,-6.4% (inactive)
